Measurements published in PubChem BioAssay (NCATS).
Values joined by “and” are separate entries in the source; they are usually repeats but may differ in a detail not shown here. Equal values may be shown once. Records with an inconclusive call do not appear. Active and inactive are the calls of the source. Unless noted, the call rests on the fitted dose curve.

Key:
[1] = target: Peroxisome proliferator-activated receptor delta (Homo sapiens) (UniProt Q03181); test: qHTS assay for small molecule agonists of peroxisome proliferator-activated receptor delta signaling (AID 588534);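 further: 0% = DMSO basal wells and 100% = positive control agonist at 10 µM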
Sequence of Peroxisome proliferator-activated receptor delta (Homo sapiens) (Q03181 whole entry, looked up): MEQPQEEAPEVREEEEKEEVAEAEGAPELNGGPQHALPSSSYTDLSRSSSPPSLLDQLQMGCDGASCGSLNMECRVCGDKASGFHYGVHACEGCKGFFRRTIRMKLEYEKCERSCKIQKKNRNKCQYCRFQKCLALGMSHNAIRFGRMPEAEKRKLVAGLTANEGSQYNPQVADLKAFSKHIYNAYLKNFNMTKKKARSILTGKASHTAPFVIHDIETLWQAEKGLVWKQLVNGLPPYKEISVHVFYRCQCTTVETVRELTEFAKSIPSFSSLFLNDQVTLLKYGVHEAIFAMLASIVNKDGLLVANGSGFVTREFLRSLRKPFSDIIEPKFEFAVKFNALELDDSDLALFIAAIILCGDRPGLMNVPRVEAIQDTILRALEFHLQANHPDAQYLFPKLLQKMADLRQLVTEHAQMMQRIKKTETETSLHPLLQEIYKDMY
Procedure, shortened: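 Agonist-mode qHTS; reporter cells, 5 hrs 37 C pre-incubation; compound titration, 18 hrs 37 C; CCF4 dye, 2 hrs RT; fluorescence read. EC50/efficacy via Hill fit.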

[2] = qHTS assay for small molecule antagonists of peroxisome proliferator-activated receptor delta signaling (AID 588535; active means well fitted inhibition curve with a large enough effect in the signal ratio, with a control signal flat, not every such curve was filed as active; the % refers to the signal ratio;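 on max response: cells co-treated with a PPAR-delta agonist as stimulator during compound exposure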); settings: HEK293T PPARd-UAS-bla, beta-lactamase FRET ratio, 18 h; 460 nm channel
Procedure, shortened: (§1)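 Inhibition of PPAR-delta response element-driven beta-lactamase expression is measured in HEK293T cells exposed to a compound titration series for 18 hrs at 37 C. Half-maximal inhibition comes from Hill equation fitting.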

[3] = target: Peroxisome proliferator-activated receptor delta (Homo sapiens) (UniProt Q03181); test: as above
Procedure, shortened: as §1

[4] = target: Vitamin D3 receptor (Homo sapiens) (UniProt P11473); test: qHTS assay for small molecule antagonists of vitamin D receptor signaling (AID 588541);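 further: receptor activated by calcitriol during compound treatment; series mostly up to about 77 µM; on the % scale 0 is the no-effect control and ±100 the full control effect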
Sequence of Vitamin D3 receptor (Homo sapiens) (P11473 whole entry, looked up): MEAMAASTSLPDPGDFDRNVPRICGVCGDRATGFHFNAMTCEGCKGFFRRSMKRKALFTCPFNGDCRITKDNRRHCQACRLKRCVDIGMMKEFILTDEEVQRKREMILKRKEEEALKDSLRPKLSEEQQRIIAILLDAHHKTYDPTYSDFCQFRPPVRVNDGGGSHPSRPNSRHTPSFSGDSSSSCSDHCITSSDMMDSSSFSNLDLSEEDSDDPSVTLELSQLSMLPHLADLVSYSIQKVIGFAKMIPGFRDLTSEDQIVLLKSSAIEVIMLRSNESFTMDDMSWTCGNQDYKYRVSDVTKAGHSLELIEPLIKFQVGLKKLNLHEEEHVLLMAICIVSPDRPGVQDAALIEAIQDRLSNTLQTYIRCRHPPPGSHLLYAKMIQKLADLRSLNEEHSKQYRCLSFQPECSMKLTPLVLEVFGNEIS
Procedure, shortened: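 VDR-UAS-bla HEK293T cells (2000/well, 2% charcoal-stripped FBS) were treated with titrated compounds plus 1-alpha,25-dihydroxyvitamin D3 (50 nM or 3 nM final) for 16 h at 37 C. CCF4 beta-lactamase fluorescence was read; Hill fits gave IC50.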

[5] = target: Vitamin D3 receptor (Homo sapiens) (UniProt P11473); test: qHTS assay for small molecule agonists of vitamin D receptor signaling (AID 588543);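 further: 0% = DMSO basal and 100% = reference agonist control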
Procedure, shortened: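 VDR-UAS-bla HEK293T cells, 2000/well, 2% charcoal-stripped FBS; compound titration 16 h at 37 C; CCF4 beta-lactamase ratio read. Normalized to 50 nM 1-alpha,25-dihydroxyvitamin D3 (100%) and DMSO; Hill fit gives EC50, efficacy.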

[6] = qHTS assay for small molecule agonists of retinoid X receptor alpha signaling (AID 588544); settings: HEK293T RXRa-UAS-bla, beta-lactamase reporter, 18 h; 530 nm emission;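 on activation: 0% = DMSO basal wells and 100% = reference agonist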
[7] = target: Retinoic acid receptor RXR-alpha (Homo sapiens) (UniProt P19793); test: as above
Sequence of Retinoic acid receptor RXR-alpha (Homo sapiens) (P19793 whole entry, looked up): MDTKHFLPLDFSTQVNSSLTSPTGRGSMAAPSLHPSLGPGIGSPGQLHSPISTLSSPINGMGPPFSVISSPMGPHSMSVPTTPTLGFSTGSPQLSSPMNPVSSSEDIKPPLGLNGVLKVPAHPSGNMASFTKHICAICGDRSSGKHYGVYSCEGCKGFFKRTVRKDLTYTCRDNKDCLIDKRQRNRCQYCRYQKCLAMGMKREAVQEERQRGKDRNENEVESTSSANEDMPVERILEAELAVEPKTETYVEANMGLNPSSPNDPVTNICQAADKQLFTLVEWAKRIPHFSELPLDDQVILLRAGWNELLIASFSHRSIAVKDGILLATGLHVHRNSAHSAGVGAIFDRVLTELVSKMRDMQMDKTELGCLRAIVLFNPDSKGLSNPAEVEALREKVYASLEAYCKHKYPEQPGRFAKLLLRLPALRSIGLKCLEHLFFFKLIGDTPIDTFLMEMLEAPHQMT

[8] = target: Thyroid hormone receptor beta (Homo sapiens) (UniProt P10828); test: qHTS assay for small molecule agonists of thyroid hormone receptor beta signaling (AID 588545)
Sequence of Thyroid hormone receptor beta (Homo sapiens) (P10828 whole entry, looked up): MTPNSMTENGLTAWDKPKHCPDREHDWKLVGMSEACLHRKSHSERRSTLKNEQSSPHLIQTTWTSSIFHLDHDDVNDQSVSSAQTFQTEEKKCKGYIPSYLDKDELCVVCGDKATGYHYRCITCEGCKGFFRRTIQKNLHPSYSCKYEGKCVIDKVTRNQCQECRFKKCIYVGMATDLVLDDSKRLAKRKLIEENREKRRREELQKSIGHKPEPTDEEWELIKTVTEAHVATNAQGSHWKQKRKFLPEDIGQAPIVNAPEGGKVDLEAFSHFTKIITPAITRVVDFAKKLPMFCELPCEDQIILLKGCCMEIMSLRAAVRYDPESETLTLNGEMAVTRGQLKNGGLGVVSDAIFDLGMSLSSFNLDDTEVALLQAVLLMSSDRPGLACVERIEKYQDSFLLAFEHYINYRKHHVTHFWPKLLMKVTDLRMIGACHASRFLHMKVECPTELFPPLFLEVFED
Procedure, shortened: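 Agonist activity was read as beta-lactamase CCF4 fluorescence (405 ex, 460/530 em), scaled between DMSO (0%) and 10 nM T3 (100%), then Hill-fitted for EC50 and efficacy. HEK 293 TR-UAS-bla cells in 2% charcoal/dextran FBS medium were exposed 18 h at 37 C.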

[9] = qHTS assay for small molecule antagonists of retinoid X receptor alpha signaling (AID 588546; active means well fitted inhibition curve with a large enough effect in the signal ratio, with a control signal flat, not every such curve was filed as active; the % refers to the signal ratio;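 further: cells stimulated with 9-cis-retinoic acid as agonist; on the % scale 0 is the no-effect control and ±100 the full control effect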); settings: HEK293T RXRa-UAS-bla, beta-lactamase ratio, antagonist mode; measured here: W530 green channel, cytotoxicity proxy
Procedure, shortened: (§2)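 Beta-lactamase reporter inhibition, read as CCF4 fluorescence ratio (ex 405, em 460/530 nm) after 2 h at RT. HEK293T UAS-bla cells, 2500/well, were stimulated with 9-cis-RA at 500 or 100 nM final alongside test compound for 18 h at 37 C.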

[10] = target: Retinoic acid receptor RXR-alpha (Homo sapiens) (UniProt P19793); test: as above; settings: HEK293T RXRa-UAS-bla, beta-lactamase ratio, antagonist mode
Procedure, shortened: as §2

[11] = qHTS assay for small molecule activators of the nuclear factor-kappa B (NF-kB) signaling pathway (AID 651749; active means well fitted activation curve with a large enough effect in the signal ratio; the % refers to the signal ratio; further: series mostly up to about 77 µM; % of control where 0% means no effect); settings: NF-kB-bla ME-180 cells, beta-lactamase FRET ratio, 16 h; activation: stronger effect = higher value
Procedure, shortened: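 Human ME-180 cervical cells with an NF-kB-bla construct; compounds added via 23 nL pin transfer, DMSO as vehicle; incubation 16 hr. Reporter activity measured by FRET disruption.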

[12] = qHTS assay for environmental chemicals that activate the Aryl hydrocarbon Receptor (AhR) signaling pathway (AID 651777; active means well fitted curve in the direction sought with a large enough effect; an effect the other way counts as inactive or inconclusive; further: nearly all actives have a fitted effect of over 15% in size; further: potency means the concentration at half of the fitted maximal effect; on activation: % of control where 0% means no effect); settings: 1A2-DRE human hepatoma cells, luciferase, 24 h; activation: stronger effect = higher value
Procedure, shortened: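 Reporter gene assay: hepatoma cells with DRE/CYP1A2-luciferase, 24 hr compound incubation at 37 C, 5% CO2, luminescence after One-Glo (30 min, RT).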

[13] = target: Peroxisome proliferator-activated receptor alpha (Homo sapiens) (UniProt Q07869); test: qHTS assay for small molecule agonists of the peroxisome proliferator-activated receptor alpha (PPARalpha) signaling pathway (AID 651778; active means well fitted curve in the direction sought with a large enough effect; an effect the other way counts as inactive or inconclusive; further: % of control where 0% means no effect); settings: PathHunter PPARalpha complementation, chemiluminescence, 6 h; max response: stronger effect = higher value
Sequence of Peroxisome proliferator-activated receptor alpha (Homo sapiens) (Q07869 whole entry, looked up): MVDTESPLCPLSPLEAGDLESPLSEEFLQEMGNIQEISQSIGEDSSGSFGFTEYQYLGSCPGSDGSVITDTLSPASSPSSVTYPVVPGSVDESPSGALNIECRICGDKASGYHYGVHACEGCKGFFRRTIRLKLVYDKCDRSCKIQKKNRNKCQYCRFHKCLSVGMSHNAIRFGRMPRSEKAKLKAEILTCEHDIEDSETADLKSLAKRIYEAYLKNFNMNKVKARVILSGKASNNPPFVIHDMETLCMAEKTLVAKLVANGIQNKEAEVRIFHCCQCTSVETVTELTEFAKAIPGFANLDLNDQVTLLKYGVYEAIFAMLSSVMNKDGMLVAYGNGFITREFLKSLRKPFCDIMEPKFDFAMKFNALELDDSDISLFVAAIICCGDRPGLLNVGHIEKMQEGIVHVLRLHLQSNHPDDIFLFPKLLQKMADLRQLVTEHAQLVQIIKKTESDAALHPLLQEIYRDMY
Procedure, shortened: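 Cells plated at 2,000/well and held overnight at 37 C, 5% CO2, then compound added by pin tool for 6 hr; after PathHunter detection reagent and 60 min at room temperature, chemiluminescence from enzyme complementation was read.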

[14] = qHTS assay for small molecule agonists of the antioxidant response element (ARE) signaling pathway measured by Nrf2-dependant transcriptional activity (AID 720636; active means well fitted curve in the direction sought with a large enough effect in the repeat runs; an effect the other way counts as inactive or inconclusive;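 further: HepG2 cells with an ARE-driven luciferase reporter; % of control where 0% means no effect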)
Procedure, shortened: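 Nrf2-dependent transcription is measured in ARE-luc HepG2 cells: compound is applied for 16 hr at 37 C after a 6 hr attachment period, and luciferase activity is quantified by luminescence using ONE-Glo.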

[15] = qHTS assay for small molecule agonists of the antioxidant response element (ARE) signaling pathway measured by Nrf2-dependant transcriptional activity - cell viability counter screen (AID 720653; active means well fitted curve in the direction sought with a large enough effect in the repeat runs; an effect the other way counts as inactive or inconclusive; further: on the % scale 0 is the no-effect control and ±100 the full control effect); settings: ARE-bla HepG2 viability, CellTiter-Glo ATP luminescence, 16 h; max response: stronger effect = lower value
Procedure, shortened: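 ARE-bla HepG2 cells (2,000/well) rested 5 hrs at 37C/5% CO2, then exposed to compounds in DMSO for 16 hrs. Viability was read in the same wells as intracellular ATP by luminescence, 30 min at room temperature after reagent addition.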

[16] = qHTS assay for cell viability of HEK293 cells (AID 743288; active means well fitted curve in the direction sought with a large enough effect; an effect the other way counts as inactive or inconclusive; further: on the % scale 0 is the no-effect control and ±100 the full control effect; nearly all actives have a fitted effect of over 50% in size); settings: ATP luminescence (CellTiter-Glo), 18 h; max response: stronger effect = lower value
Procedure, shortened: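 Steps: plate 2,000 parental HEK293 cells per well; incubate ≥5 h, 37 C; add compounds in DMSO; incubate 18 h, 37 C; add CellTiter-Glo; wait 30 min at room temperature; read luminescence.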

[17] = qHTS assay for cell viability of the p53RE-bla HCT-116 cell line (AID 743292; active means well fitted curve in the direction sought with a large enough effect; an effect the other way counts as inactive or inconclusive; further: on the % scale 0 is the no-effect control and ±100 the full control effect; nearly all actives have a fitted effect of over 55% in size)
Procedure, shortened: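 ATP-based luminescence, 16 h compound exposure at 37 C, p53RE-bla HCT-116 cells at 4,000/well.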

[18] = target: Bile acid receptor (Homo sapiens) (UniProt Q96RI1); test: qHTS assay for small molecule agonists of farnesoid X receptor signaling (AID 588527); settings: HEK293T FXR-UAS-bla, beta-lactamase ratio, 16 h; activation: stronger effect = higher value;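 further: series mostly up to about 77 µM; 0% = vehicle basal and 100% = reference agonist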
Sequence of Bile acid receptor (Homo sapiens) (Q96RI1 whole entry, looked up): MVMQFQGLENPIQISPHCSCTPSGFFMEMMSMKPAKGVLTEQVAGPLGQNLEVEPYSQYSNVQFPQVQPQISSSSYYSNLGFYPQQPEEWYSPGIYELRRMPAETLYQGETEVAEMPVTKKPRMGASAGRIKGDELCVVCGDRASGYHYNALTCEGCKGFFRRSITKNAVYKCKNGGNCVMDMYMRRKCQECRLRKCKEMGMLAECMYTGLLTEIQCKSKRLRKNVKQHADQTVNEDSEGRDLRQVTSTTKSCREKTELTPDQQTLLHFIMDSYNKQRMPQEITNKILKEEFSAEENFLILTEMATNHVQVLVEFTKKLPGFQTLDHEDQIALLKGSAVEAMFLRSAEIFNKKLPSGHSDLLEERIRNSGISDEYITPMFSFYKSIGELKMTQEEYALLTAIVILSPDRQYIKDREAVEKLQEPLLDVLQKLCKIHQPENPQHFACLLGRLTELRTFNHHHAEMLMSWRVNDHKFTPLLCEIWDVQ
Procedure, shortened: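 Agonist-mode beta-lactamase reporter in GeneBLAzer FXR-UAS-bla HEK293T cells, titration up to 92 uM, 16 h exposure at 37 C, CCF4 fluorescence. Response scaled to DMSO (0%) and 100 uM chenodeoxycholic acid (100%), then Hill-fitted for EC50 and efficacy.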

[19] = qHTS assay for small molecule activators of the p53 signaling pathway (AID 651743; active means well fitted activation curve with a large enough effect in the signal ratio, not every such curve was filed as active; the % refers to the signal ratio; further: series mostly up to about 92 µM; % of control where 0% means no effect); settings: HCT-116 p53RE-bla, beta-lactamase FRET ratio, 16 h; activation: stronger effect = higher value
Procedure, shortened: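 Agonist-mode quantitative HTS in HCT-116 cells carrying a p53-response-element beta-lactamase reporter; 16 h compound treatment at 37 C, then FRET substrate loading for 2 h at room temperature and fluorescence read.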

[20] = target: Nuclear receptor subfamily 1 group I member 2 (Rattus norvegicus) (UniProt Q9R1A7); test: qHTS assay for small molecule activators of the rat pregnane X receptor (rPXR) signaling pathway (AID 651751; call rule not given here; further: 0% is about no effect); settings: rPXR reporter cells, luciferase (One-Glo), 24 h
Sequence of Nuclear receptor subfamily 1 group I member 2 (Rattus norvegicus) (Q9R1A7 whole entry, looked up): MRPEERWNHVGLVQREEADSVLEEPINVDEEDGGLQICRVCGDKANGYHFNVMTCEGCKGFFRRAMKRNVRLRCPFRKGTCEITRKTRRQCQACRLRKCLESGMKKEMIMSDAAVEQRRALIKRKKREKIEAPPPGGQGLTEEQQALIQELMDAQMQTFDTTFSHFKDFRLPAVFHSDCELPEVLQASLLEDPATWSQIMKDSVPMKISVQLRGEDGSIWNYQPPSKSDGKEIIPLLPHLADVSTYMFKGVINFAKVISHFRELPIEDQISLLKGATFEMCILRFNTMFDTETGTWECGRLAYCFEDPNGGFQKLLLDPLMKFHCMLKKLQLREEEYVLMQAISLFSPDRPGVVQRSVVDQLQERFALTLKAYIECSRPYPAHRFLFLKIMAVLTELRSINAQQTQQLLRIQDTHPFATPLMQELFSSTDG

Cc1ccccc1CO[C@@H]1C[C@@]2(C(C)C)CC[C@]1(C)O2
inactive: outcome [1] | Potency [3] | Potency [4] | outcome [5] | Potency [7] | Potency [8] | max response [10] -22.7% | activation [11] -3.81% | activation [12] 0.466% | max response [13] 5.16% | Potency [14] | max response [15] 1.88% | max response [16] -20.5% | Potency [17]
49.2%: max response [2]
0.789%: max response [9]
4.66%: max response [6]

O=C1C=CC(=O)c2ccccc21
-1.96%: max response [9]
active: Potency [12] 15.8 µM
inactive: activation [18] -2.25% | outcome [1] | Potency [3] | outcome [5] | Potency [7] | Potency [8] | max response [10] -12.9% | activation [19] -3.99% | activation [11] -1.33% | max response [13] -1.22% | Potency [14] | max response [15] -8.11% | max response [16] -3.96% | Potency [17] | max response [20] 2.78%
-18.7%: max response [2]
12.1%: max response [6]

c1ccc2c(c1)c1cccc3ccc4cccc2c4c31
inactive: activation [18] -3.29% and 7.3% | outcome [1] | outcome [5] | Potency [8] | Potency [14]

CNC(=O)N(C)c1nc2ccccc2s1
-6.4%: max response [6]
inactive: outcome [1] | Potency [4] | outcome [5] | Potency [7] | Potency [8] | max response [10] -2.41% | activation [11] 0.981% | max response [13] -2.93% | max response [15] -8.17% | max response [16] -16.4%
0.29%: max response [9]
active: Potency [12] 44.7 µM

CCCCOC(=O)[C@@H](C)Oc1ccc(Oc2ccc(C#N)cc2F)cc1
13.4%: max response [9]
inactive: outcome [1] | outcome [5] | Potency [7] | Potency [8] | max response [10] 12.7% | activation [19] -5.96% | activation [11] 0.919% | activation [12] -2.2% | max response [13] 5.77% | Potency [14] | max response [15] -7.64% | max response [16] 2.82% | max response [20] 1.04%
10.2%: max response [6]

O=C(O)C(F)(F)C(F)(F)C(F)(F)C(F)(F)C(F)(F)C(F)(F)C(F)(F)C(F)(F)C(F)(F)F
-12.9% and -38.7%: max response [6]
-7.72%: max response [9]
7.25% and 27.2%: max response [2]
inactive: outcome [1] | Potency [3] | Potency [7] | Potency [8] | max response [10] 20.8% | activation [19] 5.35% | activation [11] 1.39% and -1.65% | activation [12] -2.6% and 0.106% | max response [13] -0.9% and 3.39% | Potency [14] | max response [15] -6.6% and -12.4% | max response [16] -5.33% and -8.2% | Potency [17] | max response [20] -0.489% and -1.36%
